The values below come from ChEMBL document CHEMBL3433997, “St. Jude Leishmania screening dataset” (2016).

Each structure is given as a SMILES string. “And” between values parts separate entries of the source, which are not always exact repeats. Equal values may be shown once.

The term inhibition denotes the relative decrease from the control value, in per cent.

Solute carrier family 2, facilitated glucose transporter member 1 (Homo sapiens), sequence (P11166 whole entry): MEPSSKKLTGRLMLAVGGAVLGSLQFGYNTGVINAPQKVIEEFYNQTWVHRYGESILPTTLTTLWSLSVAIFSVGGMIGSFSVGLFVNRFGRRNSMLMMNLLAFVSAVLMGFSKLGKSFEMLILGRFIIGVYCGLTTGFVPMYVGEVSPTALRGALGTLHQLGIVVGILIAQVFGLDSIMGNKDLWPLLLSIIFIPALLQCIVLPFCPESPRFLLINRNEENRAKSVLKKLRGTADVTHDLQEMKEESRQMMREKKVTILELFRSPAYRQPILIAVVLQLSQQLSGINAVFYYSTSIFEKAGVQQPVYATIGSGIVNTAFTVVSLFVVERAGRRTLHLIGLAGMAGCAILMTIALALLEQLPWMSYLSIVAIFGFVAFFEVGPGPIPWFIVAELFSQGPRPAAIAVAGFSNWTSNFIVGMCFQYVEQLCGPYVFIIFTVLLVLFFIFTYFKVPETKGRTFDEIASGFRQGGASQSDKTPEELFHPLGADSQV

The first assay addresses Solute carrier family 2, facilitated glucose transporter member 1 (Homo sapiens) (UniProt P11166). The assay can be described thus: ST_JUDE_LEISH: Cytotoxicity at 2uM final concentration against transgenic Leishmania Mexicana promastigotes LmGLUT1 that are glucose transport deficient and complemented with the human glucose transporter GLUT1. Activity is measured by DNA content using SYBR green in vitro. The class given is functional.
Turning to `N#Cc1ccc2c(c1)CCN(CCCn1c(-c3ccc4ccccc4c3)nc3ccncc31)CC2`, the inhibition was 15.1%.

As for `CCN(CCCN1CCCCC1)c1cc(C)nc(Nc2ccc(OC)cc2)n1`, the inhibition is -2.3%.

As to `O=C(c1ccc(-c2ccccn2)s1)N1CCc2cc3nccc(N4CCN5CCC[C@H]5C4)c3cc21`, the inhibition turned out to be 8.55%.

Take `COc1cc2nc(C)nc(Nc3ccc(Cc4ccccc4)cc3)c2cc1OC`: the inhibition stood at 4.72%.

As to `OC1=C2C(=Nc3ccccc3SC2c2ccccc2)c2ccccc21` (stereo not given), the inhibition amounted to 4.3%.

For the compound `O=C(NCCCCN1CCCC2c3ccc(O)cc3CCC21)c1ccc(-c2ccccc2)cc1` (stereo not given), the inhibition is 0.24% and 13.2%.

`NC(=O)Nc1ccc2c(Nc3ccc(OCc4ccccc4)cc3)ncnc2c1`: the inhibition was -1.45%.

On to `OCC1CCCCN1Cc1cccc(-c2cccc(-c3nc4ccccc4[nH]3)c2)c1` (stereo not given), for which the inhibition came out at 6.6%.

As for `COc1cccc(O)c1CN1CCC2(CCCN(Cc3ccc(F)cc3)C2)C1` (stereo not given), the inhibition came out at 1.04%.

For the compound `CC1CCCN(c2ccc(NC(=O)c3cccs3)cc2[N+](=O)[O-])C1` (stereo not given), the inhibition stood at 1.22%.

As to `CCc1ccccc1N1CCN(CCCCNC(=O)c2ccc(NC(=O)c3ccc(Cl)cc3)cc2)CC1`, the inhibition was found to be 2.51%.

For `OC(Cn1ccnc1)(c1ccc(Cl)cc1Cl)C1CCCCC1` (stereo not given), the inhibition stood at 7.78%.

With `NC1=NC(c2ccccc2)(c2ccccn2)C(=O)N1CCCc1ccccc1` (stereo not given), the inhibition came to 6.44%.

On to `O=C(Nc1ccc(Cl)cc1)c1cccc(S(=O)(=O)NC2CCN(CC3CCCCC3)C2)c1` (stereo not given), for which the inhibition is 9.12%.

In the case of `CN1c2ccc([N+](=O)[O-])cc2C(C)(C)C12C=Cc1cc(Br)cc([N+](=O)[O-])c1O2` (stereo not given), the inhibition is 2.03%.

Turning to `O=S(=O)(Nc1cccc(CCN2CCCCC2CCN2CCCC2)c1)c1ccc(-c2ccccc2)cc1` (stereo not given), the inhibition was found to be 2.86%.

As to `CCCCNCc1ccc(-c2nc(CN(C(=O)Nc3cc([N+](=O)[O-])ccc3F)C3Cc4ccccc4C3)cs2)cc1`, the inhibition is 6.86%.

On to `COc1ccc(CNC2CCN(C)CC2)cc1-c1ccc(OC)c(S(=O)(=O)NCc2ccccc2)c1`, for which the inhibition stood at 1.01%.

In the case of `Oc1ccc(CCNCCCCCCNCCc2ccc(Cl)c3ccccc23)cc1O`, the inhibition was -0.26%.

Turning to `O=C(N[C@H]1CCN(Cc2ccc(OCCN3CCNCC3)c(Br)c2)C1)c1ccc(Cl)c(Cl)c1`, the inhibition was determined as 0.35%.

Turning to `CC(C)C(NC(=O)Cc1cccc2ccccc12)C(=O)Nc1cccc(C#N)c1` (stereo not given), the inhibition stood at 2.08%.

For `COc1ccccc1N1CCN(CCCCNC(=O)c2ccc(NC(=O)c3ccc(C(F)(F)F)cc3)cc2)CC1`, the inhibition is -0.92%.

Regarding `CC(C)CNCc1cccc(-c2cccc(CNCCCN3CCN(C)CC3)c2)c1`, the inhibition was found to be 2.03%.

For `O=C(c1ccc(-c2ccc(-c3nc4cc(F)ccc4[nH]3)cc2)cc1)N1CCCCC1CN1CCC(O)C1` (stereo not given), the inhibition worked out at 4.53%.

Take `Cc1ccc2[nH]c(C)cc(=NN=Cc3ccccc3Cl)c2c1`: the inhibition was determined as 2.11%.

Take `CN1CCC(NCc2ccc(-c3cccc(S(=O)(=O)NCC4CCCO4)c3)cc2)CC1` (stereo not given): the inhibition was found to be 0.62%.

In the case of `Cc1cc(=NN=CC=Cc2ccccc2)c2ccccc2[nH]1`, the inhibition turned out to be 1.28%.

As for `CC(=O)Oc1cc(C(=O)Nc2ccc(Cl)cc2)cc2ccccc12`, the inhibition was 7.81%.

For `Cc1nccc2c(NC(=O)N[C@@H]3CCN(c4ncc(C(F)(F)F)cc4Br)C3)cccc12`, the inhibition was 1.06%.

Regarding `CNc1ccc(CNCc2ccc(-c3ccc(-c4nc5cc(C(F)(F)F)ccc5[nH]4)cc3)cc2)cc1`, the inhibition was 0.54%.

`O=C(c1ccc(Cl)cc1Cl)N1CCCC(C(F)(F)F)C1` (stereo not given): the inhibition turned out to be 8.69%.

`Cc1ccc2c(c1)c(C1CCN(C(=O)c3ccc([N+](=O)[O-])o3)CC1)cn2C`: the inhibition amounted to 8.36%.

`COc1ccc(NC(=O)c2ccc(NC(=O)c3ccc(Cl)cc3)cc2)cc1N1CCN(C)CC1`: the inhibition came out at 4.33%.

As for `O=C(N[C@H]1CCN(Cc2ccc(OCCCN3CCCCC3)cc2)C1)c1ccc2ccccc2c1`, the inhibition came to 4.56%.

As for `COc1cccc2c(NCc3ccccc3)nc(NCCCN3CCCCC3C)nc12` (stereo not given), the inhibition was 67.7%.

Turning to `Cc1cccn2c(=O)c3cc(C(=O)NCCc4ccccc4)c(=N)n(CCCOC(C)C)c3nc12`, the inhibition came to 8.75%.

For `CCN(CC)CCn1c(=N)n(CC(=O)c2ccc(-c3ccccc3)cc2)c2ccccc21`, the inhibition amounted to 0.58%.

Take `CN(C)CCOc1ccc(N2CCN(CCCCNC(=O)c3ccc(NC(=O)c4ccc(Cl)cc4)cc3)CC2)cc1`: the inhibition came out at 0.54%.

In the case of `CCn1c(C(C)C)cc2c3c(N)nc(N)nc3ccc21`, the inhibition was 50.6%.

Consider `COc1ccc(N2CCc3c(-c4cccc5cnccc45)cc(C)nc32)c(C)c1`, for which the inhibition is -0.79%.

For a further assay, the target named is Hexose transporter 1 (Plasmodium falciparum) (UniProt O97467). The assay can be described thus: ST_JUDE_LEISH: Cytotoxicity at 2uM final concentration against transgenic Leishmania Mexicana promastigotes LmPfHT that are glucose transport deficient and complemented with the Plasmodium falciparum hexose transporter. Activity is measured by DNA content using SYBR green in vitro. The class given is functional.
Turning to `N#Cc1ccc2c(c1)CCN(CCCn1c(-c3ccc4ccccc4c3)nc3ccncc31)CC2`, the inhibition was determined as 16.1%.

On to `CCN(CCCN1CCCCC1)c1cc(C)nc(Nc2ccc(OC)cc2)n1`, for which the inhibition was -1.06%.

Consider `O=C(c1ccc(-c2ccccn2)s1)N1CCc2cc3nccc(N4CCN5CCC[C@H]5C4)c3cc21`, for which the inhibition came to 8.34%.

For the compound `COc1cc2nc(C)nc(Nc3ccc(Cc4ccccc4)cc3)c2cc1OC`, the inhibition is 5.93%.

On to `OC1=C2C(=Nc3ccccc3SC2c2ccccc2)c2ccccc21` (stereo not given), for which the inhibition turned out to be 5.31%.

For `O=C(NCCCCN1CCCC2c3ccc(O)cc3CCC21)c1ccc(-c2ccccc2)cc1` (stereo not given), the inhibition was 1.39% and 1.92%.

Turning to `NC(=O)Nc1ccc2c(Nc3ccc(OCc4ccccc4)cc3)ncnc2c1`, the inhibition is -0.35%.

Turning to `OCC1CCCCN1Cc1cccc(-c2cccc(-c3nc4ccccc4[nH]3)c2)c1` (stereo not given), the inhibition worked out at 4.14%.

Turning to `COc1cccc(O)c1CN1CCC2(CCCN(Cc3ccc(F)cc3)C2)C1` (stereo not given), the inhibition stood at 2.73%.

In the case of `CC1CCCN(c2ccc(NC(=O)c3cccs3)cc2[N+](=O)[O-])C1` (stereo not given), the inhibition was found to be 1.19%.

On to `CCc1ccccc1N1CCN(CCCCNC(=O)c2ccc(NC(=O)c3ccc(Cl)cc3)cc2)CC1`, for which the inhibition is 2.19%.

Regarding `OC(Cn1ccnc1)(c1ccc(Cl)cc1Cl)C1CCCCC1` (stereo not given), the inhibition turned out to be 1.5%.

Turning to `NC1=NC(c2ccccc2)(c2ccccn2)C(=O)N1CCCc1ccccc1` (stereo not given), the inhibition is 2.19%.

On to `O=C(Nc1ccc(Cl)cc1)c1cccc(S(=O)(=O)NC2CCN(CC3CCCCC3)C2)c1` (stereo not given), for which the inhibition was 8.41%.

As to `CN1c2ccc([N+](=O)[O-])cc2C(C)(C)C12C=Cc1cc(Br)cc([N+](=O)[O-])c1O2` (stereo not given), the inhibition was -0.39%.

With `O=S(=O)(Nc1cccc(CCN2CCCCC2CCN2CCCC2)c1)c1ccc(-c2ccccc2)cc1` (stereo not given), the inhibition was -0.3%.

In the case of `CCCCNCc1ccc(-c2nc(CN(C(=O)Nc3cc([N+](=O)[O-])ccc3F)C3Cc4ccccc4C3)cs2)cc1`, the inhibition is 8.03%.

For `COc1ccc(CNC2CCN(C)CC2)cc1-c1ccc(OC)c(S(=O)(=O)NCc2ccccc2)c1`, the inhibition was 1.62%.

For `Oc1ccc(CCNCCCCCCNCCc2ccc(Cl)c3ccccc23)cc1O`, the inhibition is -2.07%.

On to `O=C(N[C@H]1CCN(Cc2ccc(OCCN3CCNCC3)c(Br)c2)C1)c1ccc(Cl)c(Cl)c1`, for which the inhibition is 0.16%.

For the compound `CC(C)C(NC(=O)Cc1cccc2ccccc12)C(=O)Nc1cccc(C#N)c1` (stereo not given), the inhibition came out at 3.27%.

Regarding `COc1ccccc1N1CCN(CCCCNC(=O)c2ccc(NC(=O)c3ccc(C(F)(F)F)cc3)cc2)CC1`, the inhibition was -0.29%.

As to `CC(C)CNCc1cccc(-c2cccc(CNCCCN3CCN(C)CC3)c2)c1`, the inhibition is 0.17%.

Turning to `O=C(c1ccc(-c2ccc(-c3nc4cc(F)ccc4[nH]3)cc2)cc1)N1CCCCC1CN1CCC(O)C1` (stereo not given), the inhibition stood at 4.9%.

`Cc1ccc2[nH]c(C)cc(=NN=Cc3ccccc3Cl)c2c1`: the inhibition was 3.39%.

Take `CN1CCC(NCc2ccc(-c3cccc(S(=O)(=O)NCC4CCCO4)c3)cc2)CC1` (stereo not given): the inhibition came out at 3.18%.

As for `Cc1cc(=NN=CC=Cc2ccccc2)c2ccccc2[nH]1`, the inhibition stood at 2.74%.

For `CC(=O)Oc1cc(C(=O)Nc2ccc(Cl)cc2)cc2ccccc12`, the inhibition turned out to be 5.31%.

With `Cc1nccc2c(NC(=O)N[C@@H]3CCN(c4ncc(C(F)(F)F)cc4Br)C3)cccc12`, the inhibition stood at 1.71%.

As to `CNc1ccc(CNCc2ccc(-c3ccc(-c4nc5cc(C(F)(F)F)ccc5[nH]4)cc3)cc2)cc1`, the inhibition is -1.86%.

As for `O=C(c1ccc(Cl)cc1Cl)N1CCCC(C(F)(F)F)C1` (stereo not given), the inhibition was determined as 11.4%.

Take `Cc1ccc2c(c1)c(C1CCN(C(=O)c3ccc([N+](=O)[O-])o3)CC1)cn2C`: the inhibition was 9.14%.

For the compound `COc1ccc(NC(=O)c2ccc(NC(=O)c3ccc(Cl)cc3)cc2)cc1N1CCN(C)CC1`, the inhibition amounted to 4.66%.

Take `O=C(N[C@H]1CCN(Cc2ccc(OCCCN3CCCCC3)cc2)C1)c1ccc2ccccc2c1`: the inhibition is 6.47%.

Consider `COc1cccc2c(NCc3ccccc3)nc(NCCCN3CCCCC3C)nc12` (stereo not given), for which the inhibition was 50.8%.

Consider `Cc1cccn2c(=O)c3cc(C(=O)NCCc4ccccc4)c(=N)n(CCCOC(C)C)c3nc12`, for which the inhibition turned out to be 6.64%.

As to `CCN(CC)CCn1c(=N)n(CC(=O)c2ccc(-c3ccccc3)cc2)c2ccccc21`, the inhibition was 1.91%.

`CN(C)CCOc1ccc(N2CCN(CCCCNC(=O)c3ccc(NC(=O)c4ccc(Cl)cc4)cc3)CC2)cc1`: the inhibition worked out at 0.36%.

For `CCn1c(C(C)C)cc2c3c(N)nc(N)nc3ccc21`, the inhibition amounted to 61.1%.

For `COc1ccc(N2CCc3c(-c4cccc5cnccc45)cc(C)nc32)c(C)c1`, the inhibition was 0.13%.
